Screening data (PubChem BioAssay)
Compounds with a hit are over-represented: about 12% of the library has one in this group of screens.
PLK1 PBD block: inhibitors of human PLK1 polo-box domain binding. P53350. Plk1 PBD binding of FITC phosphopeptide, fluorescence polarization. Potency, µM, hits mostly inhibitors. hit rate 2.8% among 360,000. AID 720504; also: series mostly up to about 57 µM; nearly all actives have a fitted effect of over 65% in size
G9a block: inhibitors of human histone lysine methyltransferase G9a; Q96KQ7; G9a H3K9 monomethylation, AlphaScreen, 2 h; Potency, µM (top dose mostly 102 µM), hits mostly inhibitors; hit rate 8.8% among 350,000; also: nearly all actives have a fitted effect of over 75% in size
Target sequence (Q96KQ7 913-1193 limits assumed): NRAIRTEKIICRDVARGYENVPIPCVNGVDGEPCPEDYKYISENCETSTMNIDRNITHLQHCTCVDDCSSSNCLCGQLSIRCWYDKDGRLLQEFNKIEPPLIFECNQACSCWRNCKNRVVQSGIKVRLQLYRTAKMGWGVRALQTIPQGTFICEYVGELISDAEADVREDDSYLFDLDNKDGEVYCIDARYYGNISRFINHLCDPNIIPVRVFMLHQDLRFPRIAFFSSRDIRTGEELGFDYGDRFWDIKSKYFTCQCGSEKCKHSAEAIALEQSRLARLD
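Compounds were preincubated with 20 nM G9a for 15 min, after which biotinylated H3K9 peptide (500 nM) and SAM (20 uM) started a 2 h room-temperature reaction. Monomethylated product was quantified by antibody-based AlphaScreen chemiluminescence.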
Sfp inh: Sfp phosphopantetheinyl transferase inhibition. AID 1490. Q9F4F7. hit rate 3.5% among 310,000. Biochemical Sfp PPTase activity, qHTS. Potency, µM, hits mostly inhibitors;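 also: the enzyme is Sfp with the accession as filed and its product quenches rhodamine fluorescence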
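Fluorescence-quenching assay: 15 nM Sfp-PPTase preincubated 15 min at room temperature with compound, then 5 uM rhodamine-CoA and 12.5 uM BHQ-2-labelled YbbR peptide added. Fluorescence (ex 525/em 598 nm) read at start and after 30 min; difference gives rate.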
BAZ2B inh: BAZ2B (human) inhibition | Q9UIF8 | AlphaScreen BAZ2B-H3K14Ac peptide displacement | Potency, µM (top dose mostly 114 µM), actives largely listed as inhibitors | hit rate 4.4% among 360,000 | AID 504333; also: nearly all actives have a fitted effect of over 60% in size
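BAZ2B (50 nM) with biotin-H3(5-23)K14Ac peptide (50 nM) in PBS pH 7.4, 0.01% Tween-20, preformed 30 min, then compound 30 min at room temperature; top concentration 110uM. AlphaScreen streptavidin donor/nickel chelate acceptor beads (10 ug/mL final), 20 min dark, signal read.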
JMJD2A Tudor: inhibitors of human JMJD2A Tudor domain | O75164 | AlphaScreen JMJD2A-Tudor / H3K4me3 peptide binding | Potency, µM (series often up to 114 µM), actives largely listed as inhibitors | hit rate 4.4% among 390,000 | AID 504339; also: nearly all actives have a fitted effect of over 50% in size
HP1b binding inh: HP1-beta chromodomain-methylated histone interaction inhibition. Potency, µM (series often up to 114 µM), hits mostly inhibitors. P83916. AlphaScreen HP1-beta / biotin-H3K9me3 peptide binding. hit rate 0.56% among 390,000; also: nearly all actives have a fitted effect of over 70% in size
Target sequence (P83916 whole entry, looked up): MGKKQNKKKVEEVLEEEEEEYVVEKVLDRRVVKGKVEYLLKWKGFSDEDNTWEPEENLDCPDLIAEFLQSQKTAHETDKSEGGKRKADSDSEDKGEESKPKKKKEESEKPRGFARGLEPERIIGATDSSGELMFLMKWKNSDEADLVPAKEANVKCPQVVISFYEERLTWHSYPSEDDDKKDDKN
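HP1-beta protein (50 nM final) preincubated 30 min at room temperature with biotinylated H3(1-18)K9me3 peptide (50 nM) in PBS pH 7.4, 0.01% Tween-20, then compound added for 30 min. AlphaScreen streptavidin donor/nickel chelate acceptor beads (10 ug/mL final), 30 min dark, luminescence read.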
Each line names hits and unclear results; the compound was inactive in the other large screens. Calls follow the shape of the dose curve; as a rule, active = well fitted curve in the direction sought with a large enough effect; inconclusive = small, poorly fitted or top-dose-only effect, or another doubt; inactive = no such curve, though single readings can be large; an effect the other way counts as inactive or inconclusive.

CCOc1ccc(NC(=O)CSc2nc(C)c(C(=O)Nc3ccccc3)c(-c3ccc(Cl)cc3)c2C#N)cc1	none (no result: PLK1 PBD block, Sfp inh)
N#CC(C#N)=C1c2cc(S(N)(=O)=O)ccc2-c2ccc(S(N)(=O)=O)cc21	G9a block 18µM, Sfp inh 40µM
COCCn1nnnc1C(c1cc2cc(C)ccc2[nH]c1=O)N1CCCCCC1 (centres undefined)	G9a block 4.5µM, Sfp inh 50µM
COc1cc(C(=O)OCC(=O)NCc2ccco2)cc(OC)c1OC	BAZ2B inh inconclusive, JMJD2A Tudor inconclusive
COc1ccc(CNC(=O)CCS(=O)(=O)c2ccc3c(c2)CC(C)N3C(=O)C2CC2)cc1 (centres undefined)	none
O=C(NCCO)c1c(O)c2cccc3c2n(c1=O)CC3	G9a block inconclusive, JMJD2A Tudor 56µM
O=C(Nc1cccc(-n2cccn2)c1)C1CCCN(Cc2cc3ccccc3[nH]2)C1 (centres undefined)	PLK1 PBD block 21µM, BAZ2B inh 71µM, JMJD2A Tudor inconclusive
COc1cc(OC)cc(C(=O)OCC(=O)NCc2ccco2)c1	G9a block inconclusive, BAZ2B inh 50.1µM, JMJD2A Tudor inconclusive (no result: Sfp inh)
O=[N+]([O-])c1ccc(Cl)c(/C=N/n2c(-c3ccncc3)n[nH]c2=S)c1	G9a block 4µM, Sfp inh 56µM, JMJD2A Tudor 3.2µM
Cn1c2ccccc2c(=O)c2c(=O)n(-c3ccc(F)cc3)c(-c3cccs3)nc21	none (no result: G9a block)
CCC/C=C1\CCCOC(C(=O)NCc2ccc(C)o2)(C(F)(F)F)C1 (centres undefined)	Sfp inh 50.1µM (no result: PLK1 PBD block, G9a block, BAZ2B inh)
CN1CCN(CCCN(Cc2cccs2)C(=S)Nc2ccc(Cl)cc2)CC1	none
O=C(Cn1ccnc1)c1ccc(O)c(O)c1	G9a block inconclusive, BAZ2B inh 56µM, JMJD2A Tudor 22µM (no result: Sfp inh)
COc1ccc(OC)c(C(C)NC(=O)C(C)n2cc([N+](=O)[O-])cn2)c1 (centres undefined)	none (no result: Sfp inh)
CC1CC(OC(=O)c2ccccc2O)CC(C)(C)C1 (centres undefined)	none (no result: PLK1 PBD block, BAZ2B inh, JMJD2A Tudor, HP1b binding inh)
Cc1c2c(nc3ccccc13)OCC2	G9a block 79µM
Cc1nc(NCc2ccccc2)c2nc(-c3ccccc3)n(CC3CCN(C)CC3)c2n1	none (no result: PLK1 PBD block, G9a block, BAZ2B inh, JMJD2A Tudor, HP1b binding inh)
COc1ccc2c(c1)c1c(c(=O)n(-c3ccc(C)cc3)c(=O)n1CC(=O)c1ccc(Cl)cc1)n2C	none (no result: PLK1 PBD block, Sfp inh)
O=C(NC1CCCCC1)c1cc(-c2cccs2)on1	G9a block inconclusive
COc1ccc(Oc2ncc3ncc(=O)n(CCC#N)c3n2)cc1	none (no result: PLK1 PBD block, BAZ2B inh, JMJD2A Tudor, HP1b binding inh)
Cc1noc(NS(=O)(=O)c2ccc(NC(=O)CC34CC5CC(CC(Br)(C5)C3)C4)cc2)c1C	PLK1 PBD block inconclusive, G9a block 71µM
Clc1ccc2c(c1)c1cc(Cl)ccc1n2CN1CCOCC1	none
Cc1noc(C)c1NC(=O)Nc1cccc2c1O[C@H](CN(C)C(=O)NC1CCCCC1)[C@@H](C)CN([C@H](C)CO)C2=O	none (no result: G9a block, Sfp inh, BAZ2B inh)
CCCN(CC(=O)Nc1ccc(F)c(F)c1F)C(=O)Cc1ccc(S(=O)(=O)N2CCOCC2)s1	none (no result: Sfp inh)
CCc1ccc2nc(N(CCCN(C)C)C(=O)c3ccc(S(=O)(=O)N4CCc5ccccc5C4)cc3)sc2c1	Sfp inh 63µM, BAZ2B inh inconclusive (no result: G9a block)
CCOC(=O)c1nn(-c2ccccc2C)c(=O)c(C#N)c1C	G9a block 89.1µM
COc1ccc(Br)cc1CN1C(=O)c2ccccc2C1C(=O)NC1CCCCCC1 (centres undefined)	none (no result: PLK1 PBD block, Sfp inh)
Cc1cc(-n2c(C)nc3ccccc3c2=O)ccc1NC(=O)C(F)(F)F	none (no result: PLK1 PBD block, Sfp inh)
Oc1cccc(-c2nc3ncccn3c2Nc2cccc(C(F)(F)F)c2)c1	none (no result: PLK1 PBD block, Sfp inh)
CC1(C)CC(=O)C(N=Nc2c(Cl)cc(Cl)cc2Cl)=C(O)C1	BAZ2B inh inconclusive, JMJD2A Tudor 50µM
O=C(O)[C@@H]1CC(O)CN1C(=O)CCc1c[nH]c2ccccc12 (some centres undefined)	none
O=C(Cc1ccc2c(c1)OCCO2)N1CCN(c2ccccc2)CC1	G9a block 50µM
CCCC(c1nnnn1C(C)(C)CC)N1CCN(C2CCCC2)CC1 (centres undefined)	G9a block 89µM, BAZ2B inh inconclusive
c1cn2cc(-c3ccc4c(c3)OCO4)nc2s1	PLK1 PBD block 24µM, Sfp inh 32µM, BAZ2B inh inconclusive, HP1b binding inh inconclusive
CCC(C)(C)NC(=O)C(c1ccccc1Cl)N(C(=O)CCC(=O)Nc1cc(C)on1)C(C)(C)C (centres undefined)	PLK1 PBD block inconclusive, JMJD2A Tudor 56µM
C[C@@H]1NC(=O)c2cc([N+](=O)[O-])cc(I)c2OCC[C@@H](C(=O)NC(CC(=O)O)C(N)=O)NC(=O)[C@H](CC(N)=O)NC1=O (some centres undefined)	G9a block 25µM, Sfp inh inconclusive, BAZ2B inh inconclusive, JMJD2A Tudor inconclusive
COc1ccc(/C=C/C(=O)c2ccc(O)cc2O)cc1OC	none (no result: PLK1 PBD block, BAZ2B inh, JMJD2A Tudor, HP1b binding inh)
CCn1cnc2cc(NC(=O)c3cccs3)ccc21	none
O=S(=O)(Nc1ccc(N2CCOCC2)cc1)c1ccc(F)cc1	G9a block inconclusive
COc1ccc(C2/C(=C(/O)c3ccc4c(c3)CC(C)O4)C(=O)C(=O)N2CCCN2CCOCC2)cc1 (centres undefined)	G9a block 45µM, JMJD2A Tudor inconclusive
Cc1cc(C)n2ncnc2n1	G9a block 50µM, BAZ2B inh inconclusive
COc1ccc(OC)c(NC(=O)Cn2nc3c(cc2=O)CCCC3)c1	none (no result: PLK1 PBD block, Sfp inh)
Cn1c(SCc2ccc(Br)cc2)nnc1-c1ccccn1	G9a block inconclusive, BAZ2B inh 79.4µM
O=C(Cc1ccccc1)Nc1ccccc1C(=O)N1CCN(c2ccccc2)CC1	G9a block inconclusive
O=C(CSc1nnc(NC(=O)C2CC(=O)N(c3ccccc3)C2)s1)NC1CCCC1 (centres undefined)	none
O=C1C(Cc2ccccc2)Nc2ncnc(N3CCN(c4ccccc4)CC3)c2N1Cc1ccccc1 (centres undefined)	PLK1 PBD block inconclusive, G9a block inconclusive, BAZ2B inh inconclusive, JMJD2A Tudor 63µM (no result: Sfp inh)
CN(CC(=O)Nc1ccc(F)cc1)C(=O)COC(=O)C1CCN(c2ccc(C(F)(F)F)cn2)CC1	G9a block 79µM (no result: Sfp inh)
Clc1ccc(Cl)c(OCCN2CCOCC2)c1	none
S=C(NCCCc1cnc[nH]1)NCCCN(Cc1ccc(Cl)cc1)c1ccc(Br)cn1	JMJD2A Tudor 50µM (no result: PLK1 PBD block, G9a block, Sfp inh, BAZ2B inh, HP1b binding inh)
CCOc1ccc(CCNC(=O)CS(=O)(=O)Cc2nc(-c3cccc(Cl)c3)oc2C)cc1	none (no result: PLK1 PBD block, Sfp inh)
